Assay results published in PubChem BioAssay AID583 (Sanford-Burnham Center for Chemical Genomics, 2007).
Several values for one entry are separate records, joined by “and”; a condition that tells them apart may be missing. Equal values may be shown once. Out of some 140,000 compounds screened, about 80 (0.06%) were called active. The full list was thinned out, with actives kept by preference. Values without a mark were called inactive. Rule as the data show it: active = displacement above about 50%; inactive = the rest.

molecular target: Heat shock 70 kDa protein 1A (Homo sapiens) (UniProt P0DMV8); experiment: small molecules displacing fluorescent ligand from Hsp70 – biochemical, fluorescence polarization, primary screen (AID 583); settings: Hsp70 fluorescence polarization probe displacement, mP; at 20 µM; stronger effect = higher value;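 also: plate controls were vehicle for no effect and reference ligand for full effect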
Sequence (P0DMV8 whole entry, looked up): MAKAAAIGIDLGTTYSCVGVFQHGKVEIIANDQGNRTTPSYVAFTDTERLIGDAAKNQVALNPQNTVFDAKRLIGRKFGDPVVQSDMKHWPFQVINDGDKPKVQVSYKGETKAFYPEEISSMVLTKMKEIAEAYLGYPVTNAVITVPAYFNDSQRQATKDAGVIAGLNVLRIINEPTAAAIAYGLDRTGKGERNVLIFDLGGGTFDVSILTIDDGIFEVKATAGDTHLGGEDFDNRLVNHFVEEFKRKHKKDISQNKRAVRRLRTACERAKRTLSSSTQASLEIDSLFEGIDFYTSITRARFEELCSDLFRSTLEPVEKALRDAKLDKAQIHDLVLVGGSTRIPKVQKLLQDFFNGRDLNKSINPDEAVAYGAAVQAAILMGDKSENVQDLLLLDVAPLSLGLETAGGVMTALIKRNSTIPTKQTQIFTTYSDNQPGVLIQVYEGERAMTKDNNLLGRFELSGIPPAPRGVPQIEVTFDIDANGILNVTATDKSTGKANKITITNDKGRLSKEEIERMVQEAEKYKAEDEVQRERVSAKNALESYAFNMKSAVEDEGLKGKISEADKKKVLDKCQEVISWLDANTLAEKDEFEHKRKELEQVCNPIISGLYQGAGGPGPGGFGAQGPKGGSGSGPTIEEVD

| Compound | displacement |
| --- | --- |
| O=C1NC(=S)S/C1=C/c1cc(Br)ccc1OCc1ccccc1Cl | 4.3% |
| O=C1NC(=S)N/C1=C/c1ccc(-c2cc([N+](=O)[O-])ccc2Cl)o1 | 17.3% |
| COc1cccc(C2NC(=O)NC(C)=C2C(=O)OCCc2ccccc2)c1OC (centres undefined) | -3% |
| O=S(=O)(Nc1ccc(F)cc1)c1ccc2c(c1)Cc1cc(S(=O)(=O)Nc3ccc(F)cc3)ccc1-2 | -0.8% |
| Nc1nc(CSc2nc3ccccc3[nH]2)cs1 | -1.6% |
| CC(C)c1ccc(-c2nc(N)c3c(=O)oc4ccccc4c3n2)cc1 | 0.4% |
| O=C1NC(=O)N(c2ccccc2F)C(=O)/C1=C/c1ccc(OCc2cccc(C(=O)O)c2)cc1 | 0.2% |
| O=C(NCc1ccc2c(c1)OCO2)C1COc2ccccc2O1 (centres undefined) | 3.3% |
| Cc1ccc(C)n1-c1cc(C(=O)O)cc(C(=O)O)c1 | 8.5% |
| CC1=C(C)CC2C(=O)N(c3ccc(Br)cc3)C(=O)C2C1 (centres undefined) | 4.3% |
| Cc1ccc2c(c1)C1C=CCC1C(C(=O)O)N2 (centres undefined) | 38.6% |
| O=C1C(=Cc2ccc(I)o2)C(=O)c2ccccc21 | 10.7% |
| Cc1cccc(C(NC(N)=O)c2ccccc2)c1 (centres undefined) | 0.4% |
| CC(C)c1c(O)nc(SCC(=O)Nc2ccc3c(c2)CCC3)[nH]c1=O | 1.5% |
| CC(NS(C)(=O)=O)C(c1cccs1)N1CCN(Cc2ccccc2)CC1 (centres undefined) | 3.1% |
| O=C(O)CCCCCN1C(=O)/C(=C/c2cccc(F)c2)SC1=S | -1.8% |
| COc1ccc(Cn2c(C)nc3c(c2=O)c2nc4ccccc4nc2n3Cc2ccco2)cc1 | 69.5% (active) |
| CN(c1ccc(C(=O)NC2CC2)cc1)S(=O)(=O)c1ccccc1 | 0.5% |
| O=C(O)CCCCCCCCCCN1C(=O)/C(=C/c2cccc(Br)c2)SC1=S | 56.6% (active) |
| N#Cc1c2c(c(NCCCCO)n3c1nc1ccccc13)CCC2 | 55% (active) |
| COCCOC(=O)c1ccc(NC(=O)COc2ccc(C)c(C)c2)cc1 | 86.3% (active) |
| Cc1c(C#N)c2nc3ccccc3n2c(=O)/c1=C/c1sc2ccccc2c1O | 2.1% |
| CC(C)(C)c1ccc(OCC(=O)O)cc1 | 4.2% |
| CN(C)c1ccc(/C=N/N=C2/NC(=O)C(Cc3ccc(Cl)cc3)S2)cc1 (centres undefined) | -3.1% |

| Compound | displacement |
| --- | --- |
| Cc1nc(=O)c(-c2ccccc2)c(C)n1-c1ccc(C(=O)O)c(O)c1 | 0.2% |
| CCOC(=O)c1[nH]cnc1C(=O)NCc1ccccc1 | 88.8% (active) |
| Cn1c(CN2CCCCC2)nc2cc(NC(=O)c3ccccc3)ccc21 | 1.9% |
| COCC(=O)Nc1nc(-c2ccccc2)c(C)s1 | -1.9% |
| CC(C)Oc1c(I)cc(I)cc1/C=C(/C#N)c1nc2ccccc2[nH]1 | -0.1% |
| CCOc1ccc(N2C(=O)/C(=C/c3ccc(OCc4cccc(C(=O)O)c4)cc3)C(=O)NC2=S)cc1 | 5.7% |
| CCOc1cccc(=[O+]CC)c2c(C)oc(C)c12 | 80.7% (active) |
| CCc1nnc(SCC(=O)N2CCCc3ccccc32)nc1CC | 0.4% |
| N#Cc1c(NC(=O)CCCN2C(=O)c3ccccc3C2=O)sc2c1CCCC2 | 2.9% |
| O=C1S/C(=C\c2cccs2)C(=O)N1c1cccc(Cl)c1 | -1.3% |
| O=C(CNC(=O)c1ccc(Cl)cc1Cl)c1ccccc1 | 1.6% |
| CC(=O)Nc1ccccc1NC(=O)COc1ccc(Cl)cc1C | -3.3% |
| O=C(O)C1Nc2ccc([N+](=O)[O-])cc2C2C=CCC12 (centres undefined) | 102% (active) |
| Cn1c(O)c(/C=C2/C=CC=N2)c(=O)n(-c2ccccc2)c1=S | 53% (active) |
| COc1cc(OC)cc(C(=O)N2CCN(C(=O)c3cccc(F)c3)CC2)c1 | 2.3% |
| COc1cccc(-c2nc3ccccc3c(=O)o2)c1 | -0.1% |
| O=C(c1ccc(N2CCN(C(=O)c3ccccc3)CC2)cc1)c1cccc(F)c1 | -1.2% |
| C=CCN1C(=O)/C(=C\c2ccc(-c3ccc([N+](=O)[O-])cc3)o2)C(=O)NC1=S | 2.8% |
| Cc1cc(Br)cc2c(N=Nc3cccc4cccnc34)c(O)n(C)c12 | 3.2% |
| Cc1ccccc1-n1c(O)c(C=C2C=CC=N2)c(=O)[nH]c1=S | 44.3% |
| O=C(O)c1cccc(N2C(=O)c3ccc4c5c(ccc(c35)C2=O)CC4)c1 | 70% (active) |
| Nc1ccc2c(c1)C(=O)N(c1ccccc1)C2=O | 8.5% |
| Cc1ccc(C)n1-c1ccc(Br)cc1C(=O)O | 7.4% |
| CCCOc1c(Cl)cc(/C=C2/SC(=S)NC2=O)cc1OC | 1.3% |

| Compound | displacement |
| --- | --- |
| C=CCN1C(=O)/C(=C\c2ccc([N+](=O)[O-])o2)C(=O)NC1=S | 95.9% (active) |
| CC(=NCCCn1ccnc1)c1c(-c2ccccc2)[nH]n(-c2nc3ccccc3s2)c1=O | 0.5% |
| O=C1NN(c2ccc(Cl)cc2)C(=O)/C1=C\c1ccc(-c2cccc(C(=O)O)c2)o1 | 16.5% |
| CN(C)CCCNc1c2c(c(C#N)c3nc4ccccc4n13)CCC2 | 3.6% |
| CC(=O)NS(=O)(=O)c1ccc(NC(=O)c2ccccc2F)cc1 | 6% |
| Oc1c(Cl)cc(Cl)cc1Sc1cc(Cl)cc(Cl)c1O | 7.6% |
| CC(=O)C1=C(C)NC(SCC(N)=O)=C(C#N)C1c1cccnc1 (centres undefined) | -1.1% |
| CC1=NN(c2cccc(C(=O)O)c2)C(=O)/C1=C\c1ccco1 | 6.9% |
| N#Cc1c2c(c(NCCCN3CCOCC3)n3c1nc1ccccc13)CCC2 | 3.4% |
| CCN1C(=O)/C(=C2\SC(=O)N(Cc3ccccc3)C2=O)c2ccccc21 | -2.9% |
| Cc1ccc(C)n1-c1sccc1C(=O)O | 24.9% |
| COc1ccc(OC)c(NC2=NC3(CCCCC3)N=C(N)N2)c1 | -6.7% and 3.4% |
| O=C(NC1CC2CCCC(C1)N2C(=O)NC1CCCCC1)c1ccccc1 (centres undefined) | 0.4% |
| COc1ccc(Cn2c3nc4ccccc4nc3c3c(=O)n(Cc4ccco4)cnc32)cc1 | -6% |
| CCN1C(=O)/C(=C\c2ccc(OCc3ccccc3Cl)cc2)SC1=S | -2.5% |
| COc1ccc(OC)c(NC2=NC3(CCCC3)N=C(N)N2)c1 | 0.2% and -1.2% |
| CCN(CC)c1nc(C)cc(COC)c1C#N | 2.1% |
| O=C1C=CC2=C3Oc4c(ccc5cc(O)ccc45)C(c4ccccc4C(=O)O)C3C=CC2=C1 (centres undefined) | 60.9% (active) |
| Cc1ccc(-c2cc(C(=O)N/N=C/c3ccc([N+](=O)[O-])cc3)[nH]n2)cc1 | 1.8% |
| O=C1N=c2ccccc2=C1c1sc(=O)n(-c2ccc(O)cc2)c1O | -21.2% |
| Cc1cc(Cl)c2cc(C(=O)O)ccc2n1 | 2.8% |
| O=C(c1ccc(N2CCN(C(=O)c3ccccc3Br)CC2)cc1)c1cccc(F)c1 | 83.6% (active) |
| S=c1[nH]nc(-c2cccc(Cl)c2)n1-c1ccccc1 | 4% |
| CCOc1ccc(C(=O)Nc2ccc(NC(=O)c3ccccc3Cl)cc2)cc1Br | -4.2% |

| Compound | displacement |
| --- | --- |
| COc1cc(C(=O)NC2CC3CCCC(C2)N3CC(=O)Nc2ccccc2)cc(OC)c1OC (centres undefined) | 2% |
| O=C(NCC(O)c1ccccc1)C(=O)NC1CC1 (centres undefined) | -1.2% |
| COc1ccc(OC)c(C=NN2CCN(Cc3ccccc3Cl)CC2)c1 | -1.8% |
| O=C1N=c2ccccc2=C1c1sc(=Nc2ccccc2)n(-c2ccccc2)c1O | 5.2% |
| CCOc1ccc(N2C(=O)/C(=C/c3ccc(N(CC)CC)o3)C(=O)NC2=S)cc1 | -73.8% |
| CCOC(=O)c1c(C)nc(-c2ccccc2)nc1NC(=O)c1ccccc1 | -1.8% |
| O=C1c2ccccc2C(=O)N1/N=C/c1ccc(O)cc1O | -1.5% |
| O=C1NC(=S)N(c2ccccc2F)C(=O)/C1=C/c1ccc(OCc2cccc(C(=O)O)c2)cc1 | 51.5% (active) |
| Cc1ccc(-n2[nH]c(=O)c(/C=c3/c(C)c(C#N)c4nc5ccccc5n4c3=O)c2O)cc1C | 83% (active) |
| CN(C)c1ccc(/C=C2/SC(N=Nc3c(O)[nH]c4ccccc34)=NC2=O)cc1 | 17.1% |
| CC(=O)NS(=O)(=O)c1ccc(NC(=O)c2ccc([N+](=O)[O-])cc2)cc1 | 6.8% |
| COc1ccc(/C=C/C(=O)Nc2nc(C)c(C)s2)cc1OC | -0.1% |
| CCOc1cc(CNn2cnnc2)cc(Br)c1OCC(=O)NC1CCCCC1 | 5.5% |
| CCc1ccccc1NC(=O)CN(c1ccc(OC)c(Cl)c1)S(C)(=O)=O | -3.3% |
| O=C1NN(c2ccc(F)c(Cl)c2)C(=O)/C1=C\c1ccc(-c2cccc(C(=O)O)c2)o1 | 5.7% |
| CCN(CC)CCCOc1c(Cl)cccc1Cl | 0.3% |
| COc1cccc2c1NC(C(=O)O)C1CC=CC21 (centres undefined) | 47.8% |
| Cc1ccc(C(=O)O)cc1-n1c(C)ccc1C | 67.8% (active) |
| CC(=O)Nc1ccc(N2C(=O)c3cc4ccccc4cc3C2=O)cc1 | 5.1% |
| CC1CCCCN1c1nnc(N)s1 (centres undefined) | 0.6% |
| O=C(COc1ccc([N+](=O)[O-])cc1)Nc1cccc(Cl)c1Cl | 2.1% |
| Cc1ccc(-c2cc(C(=O)N/N=C/c3cccc([N+](=O)[O-])c3)[nH]n2)cc1 | 78.2% (active) |
